# High-throughput results from PubChem BioAssay.
# An excerpt weighted towards active compounds, which were near 0.93% of everything screened.
# MEP2-GFP yeast – modulators of TOR pathway MEP2-GFP in S. cerevisiae; 330,000 compounds, 0.51% hits; GFP response vs DMSO, % at 10 µM; AID 2016; S. cerevisiae MEP2-GFP strain, flow cytometry GFP, 3 h; 100% = DMSO control level;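 active means GFP response versus DMSO above a set limit, roughly screen mean plus 3 SD, cut at about 180% in these data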;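 further: median GFP fluorescence of the barcode-gated MEP2-GFP cells per well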
# AGP1-GFP MLPCN – alters AGP1-GFP fluorescence in TOR pathway yeast screen. 320,000 compounds, 0.02% hits. S. cerevisiae AGP1-GFP multiplex flow cytometry, 3 h; GFP as percent of DMSO wells. GFP response vs DMSO, % at 10 µM. AID 2066;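 active means GFP response relative to DMSO above a set limit, near screen average plus 3 SD, cut at about 150% in these data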;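 further: median GFP channel fluorescence of the gated AGP1 strain per well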
# CIT2 TOR yeast – modulators of TOR pathway CIT2-GFP in S. cerevisiae; S. cerevisiae CIT2-GFP strain, flow cytometry, 3 h; 100 means same as DMSO wells; GFP response vs DMSO, % at 10 µM; 320,000 compounds, 0.065% hits;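 active means GFP response relative to DMSO above a set limit, near the screen mean plus 3 SD, cut at about 150% in these data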;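 further: ratio of well median GFP fluorescence to mean of DMSO wells on the plate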
# RPL19A-GFP yeast – yeast TOR pathway RPL19A-GFP modulation. S. cerevisiae RPL19A-GFP strain, flow cytometry, 3 h; active compounds read low. percent response vs DMSO, % at 10 µM. 330,000 compounds, 0.3% hits;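 active means percent response vs DMSO below 50%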;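 further: median channel GFP fluorescence of the barcoded RPL19A-GFP strain; ratio of sample median GFP to plate DMSO average so 100% = DMSO; lower means less RPL19A-GFP as with rapamycin TOR inhibition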
# LAP4-GFP MLPCN – alters LAP4-GFP fluorescence in TOR pathway yeast screen; S. cerevisiae LAP4-GFP multiplex, flow cytometry GFP, 3 h; median GFP as percent of DMSO wells; GFP response vs DMSO, % at 10 µM; 320,000 compounds, 0.34% hits;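 active means GFP response vs DMSO above a set limit, about the screen mean plus 3 SD, cut at about 150% in these data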
# LAP4 cherry2 – second confirmation of modulators of TOR reporter LAP4-GFP in yeast; AID 2621; GFP response vs DMSO, % at 10 µM; 590 compounds, 20% hits; shares compounds with LAP4-GFP MLPCN; S. cerevisiae LAP4-GFP strain, flow cytometry GFP, 3 h;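 active means GFP signal as percent of the solvent control above about 150%, meaning raised reporter expression, limit read from the data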;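 further: ratio of well median GFP fluorescence to plate DMSO mean so 100% = DMSO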
# MEP2-GFP pick2 – yeast MEP2-GFP modulation, second cherry pick | shares compounds with LAP4-GFP MLPCN | S. cerevisiae MEP2-GFP strain, flow cytometry GFP, 3 h | GFP response vs DMSO, % at 10 µM | 590 compounds, 10% hits | AID 2622;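 active means GFP signal above 150% of the solvent control wells, that is a rise of more than half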;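 further: median channel GFP fluorescence of all gated yeast cells per well; ratio of median GFP to plate DMSO average so 100% = DMSO level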
# RPL19A GFP CP2 – second confirmation of modulators of TOR reporter RPL19A-GFP in yeast. GFP response vs DMSO, % at 10 µM. S. cerevisiae RPL19A-GFP strain, flow cytometry GFP, 3 h; active compounds read low; 100% means same as DMSO wells. 590 compounds, 3% hits. shares compounds with LAP4-GFP MLPCN;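 active means under 65% GFP response relative to DMSO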;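 further: median GFP channel fluorescence per well over the all cells gate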
# CIT2-GFP pick2 – yeast CIT2-GFP TOR reporter modulation, second cherry pick; shares compounds with LAP4-GFP MLPCN; S. cerevisiae CIT2-GFP strain, flow cytometry GFP, 3 h; DMSO control wells read 100%; GFP response vs DMSO, % at 10 µM; 590 compounds, 8% hits;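 active means GFP response vs DMSO above about 150%, limit read from the data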;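 further: median green fluorescence per well over all gated yeast cells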
# AGP1-GFP pick2 – yeast AGP1-GFP TOR reporter modulation, second cherry pick; 590 tested, under 10 active; S. cerevisiae AGP1-GFP strain, flow cytometry GFP, 3 h; AID 2643; shares compounds with LAP4-GFP MLPCN; percent response vs DMSO, % at 10 µM;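 active means over 150 percent of DMSO response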;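 further: median GFP channel fluorescence over all cells without mother daughter split; sample median GFP divided by mean DMSO control so 100% equals DMSO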
# Yeast autofluor – yeast s288c autofluorescence artifact, counter-screen | shares compounds with LAP4-GFP MLPCN | S. cerevisiae s288c, 520 nm autofluorescence, flow cytometry, 3 h; active compounds read high; zero means same as solvent-only cells | fluorescence change (kMESF span) at 33 µM | 610 tested, under 10 active | AID 2757;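 active means fluorescence span over the dose series, or activity score, above about 33, limit read from the data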
# s288c autofl DR – TOR screen hit shows autofluorescence in yeast s288c; shares compounds with LAP4-GFP MLPCN; S. cerevisiae s288c parental, compound autofluorescence, flow cytometry, 3 h; fluorescence change (span) at 33 µM; 110 tested, under 10 active; AID 488829;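 active means fluorescence change span, or the activity score built from it, above 25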
# TORC1 bypass gr – compounds blocking wildtype yeast growth but not TORC1 bypass cells; 120 tested, under 10 active; growth rating (0-3) at 30 µM; shares compounds with LAP4-GFP MLPCN; S. cerevisiae BY4741 spot growth rating, 48-72 h; active compounds read low;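 active means growth rating at most 1 for wild type yeast while the TORC1 bypass strain still grows fully, rated 3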
# Numbers without * were called inactive; . = no result given; [ ] = dose if it differs, or a comment.
SMILES,MEP2-GFP yeast,AGP1-GFP MLPCN,CIT2 TOR yeast,RPL19A-GFP yeast,LAP4-GFP MLPCN,Yeast autofluor,others
COc1ccc2[nH]c3c(c2c1)CCNC3c1ccc([N+](=O)[O-])o1 (stereo not given),498.4*,132.4,266.3*,135.2,313.6*,.,LAP4 cherry2=316.6*;MEP2-GFP pick2=564.2*;RPL19A GFP CP2=145.3;CIT2-GFP pick2=414.4*;AGP1-GFP pick2=133.6
COc1cccc(/C=C2\C(=O)C(=O)c3ccccc32)c1,101.5,102.7,98.8,97.3,125.3,.,
CC(C)[C@]1(c2ccccc2)ON(c2ccccc2C(F)(F)F)C1=O,93.8,93.0,93.7,93.9,94.0,-0.2,LAP4 cherry2=108.7;MEP2-GFP pick2=103.2;RPL19A GFP CP2=104.2;CIT2-GFP pick2=114.2;AGP1-GFP pick2=107.9
N#C/C(=C\c1c(Oc2ccccc2Cl)nc2ccccn2c1=O)C(=O)NC1CCS(=O)(=O)C1 (stereo not given),103.7,82.5,97.7,98.5,95.9,.,
COc1cc(/C=C2\C(=O)ON=C2c2ccc(Cl)cc2)ccc1O,98.3,87.2,88.6,85.2,224.3*,0.5,
COc1ccc(NC(=O)CSc2nnc(NC(=O)C3CCC3)s2)cc1,106.2,93.1,105.3,104.5,89.6,.,
CC1=NN(c2nc3ccccc3[nH]2)C(=O)C1Cc1ccccc1 (stereo not given),96.9,56.6,69.1,58.0,86.5,.,LAP4 cherry2=123.1;MEP2-GFP pick2=141.4;RPL19A GFP CP2=75.8;CIT2-GFP pick2=84.8;AGP1-GFP pick2=74.7
Cc1ccc([N+](=O)[O-])cc1N/C=C/C(=O)c1ccco1,104.6,92.3,82.4,90.2,110.8,.,
COc1ccc(S(=O)(=O)N2CCCCCC2)cc1C(=O)NC1(C)CCS(=O)(=O)C1 (stereo not given),101.8,104.3,105.3,100.0,102.5,.,
COCc1nc(-c2cc(OC)c(OC)c(OC)c2)no1,792.9*,22.6,98.9,24.8*,109.4,.,LAP4 cherry2=103.8;MEP2-GFP pick2=104.8;RPL19A GFP CP2=100.9;CIT2-GFP pick2=98.4;AGP1-GFP pick2=100.5
O=C(/C=C/c1ccc(Br)cc1)NC(=S)NNC(=O)c1ccco1,110.4,84.7,137.6,100.1,145.9,1.11,LAP4 cherry2=132.7;MEP2-GFP pick2=133.1;RPL19A GFP CP2=99.6;CIT2-GFP pick2=114.2;AGP1-GFP pick2=81.7
O=C(/C=C/c1ccccn1)c1cc(Br)ccc1O,79.8,66.6,56.7,69.1,212.3*,1.11,
CCC(=O)NC(c1ccccc1OC)c1ccc2cccnc2c1O (stereo not given),101.9,115.9,98.5,100.1,95.0,.,
Cc1ccc(/C=C/C(=O)N2CCc3ccccc32)o1,99.9,87.7,92.4,100.7,168.5*[may fluoresce green],.,LAP4 cherry2=104.8;MEP2-GFP pick2=104.8;RPL19A GFP CP2=103.6;CIT2-GFP pick2=101.8;AGP1-GFP pick2=96.0
Cc1ccc(/C=C/C(=O)c2ccccc2)cc1,102.8,114.5,106.9,114.4,111.5,.,
COc1ccc(C(c2c(C)[nH]n(C(N)=S)c2=O)C(C#N)C#N)cc1 (stereo not given),98.3,76.2,76.6,98.0,335.3*,0.41,
